# Source: PubChem BioAssay
# The list is not random: actives were taken first. Their share in the collection is about 7.5%.
# SMN2 splice enh: SMN2 splice variant enhancement; actives 2.8% (n = 210,000); AID 1458; Potency, µM (series often up to 46.1 µM), for inactives: at the top dose activity change, positive = activation, actives largely listed as activators; HEK293 SMN2-luciferase splicing reporter, luminescence, 30-36 h; further: % of control where 0% means no effect; nearly all actives have a fitted effect of over 55% in size
#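 HEK293 cells carry an SMN2 minigene-luciferase reporter in which exon 7 inclusion puts luciferase in frame. Cells were seeded at 2000 cells/well, attached for 10-12 hours, then exposed to compounds for 30-36 hours at 37C before ONE-Glo luminescence.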
# FLuc counter: counter-screen for miR-21 project: firefly luciferase inhibitors or activators; purified FLuc, Km substrates, luminescence inhibition; P08659; actives 6.9% (n = 360,000); Potency, µM (titrated, usually from 57.5 µM), for the others: at the top dose activity change, negative = inhibition, usual class: inhibitors;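 further: plate controls were vehicle for no effect and reference inhibitor for full effect; nearly all actives have a fitted effect of over 55% in size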
# Target sequence (P08659 whole entry, looked up): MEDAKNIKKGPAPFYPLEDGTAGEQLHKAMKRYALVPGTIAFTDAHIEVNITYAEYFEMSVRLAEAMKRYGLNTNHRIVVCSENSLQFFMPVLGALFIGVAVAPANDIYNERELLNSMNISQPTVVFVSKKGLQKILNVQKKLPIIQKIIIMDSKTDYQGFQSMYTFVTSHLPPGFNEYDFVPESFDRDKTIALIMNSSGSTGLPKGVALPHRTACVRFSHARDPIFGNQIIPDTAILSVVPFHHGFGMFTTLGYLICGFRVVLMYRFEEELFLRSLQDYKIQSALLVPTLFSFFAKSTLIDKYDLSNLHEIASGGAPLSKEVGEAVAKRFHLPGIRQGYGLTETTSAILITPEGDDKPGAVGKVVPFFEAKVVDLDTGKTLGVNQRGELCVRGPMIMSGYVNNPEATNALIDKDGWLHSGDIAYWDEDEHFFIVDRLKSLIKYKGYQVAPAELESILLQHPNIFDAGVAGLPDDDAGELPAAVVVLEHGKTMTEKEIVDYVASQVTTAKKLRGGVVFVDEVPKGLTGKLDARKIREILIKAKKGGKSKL
#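 Purified P. pyralis luciferase, 10 nM final, with Km-level 10 uM D-luciferin and 10 uM ATP in 50 mM Tris acetate pH 7.5, 10 mM Mg acetate, 0.01% Tween-20, 0.05% BSA; 6-point qHTS titration about 60 µM downward; luminescence read.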
# Rab9 promoter act: activators of Rab9 promoter. Huh7 Rab9 promoter-luciferase reporter, luminescence, 24 h. Potency, µM (series often up to 9.22 µM), for inactives: at the top dose activation, negative = inhibition, actives largely listed as activators. actives 2.8% (n = 320,000). AID 485297; further: % of control where 0% means no effect; nearly all actives have a fitted effect of over 60% in size
#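 Luciferase signal after 10 min detection reagent at ambient indicates Rab9 promoter upregulation; stably transfected Huh7 cells were treated 24 h with compound in DMSO at 37 °C, 5% CO2.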
# ELG1 genotox: induces genotoxicity in HEK293T cells with luciferase-tagged ELG1; HEK293T ELG1-luciferase reporter, luminescence, 16 h; Potency, µM (highest dose often 46 µM), inactives show at the highest dose activity change, positive = activation, hits mostly activators; actives 1.3% (n = 330,000); further: % of control where 0% means no effect; nearly all actives have a fitted effect of over 60% in size
#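 Genotoxic stress is detected as increased luminescence from luciferase-tagged ELG1 in HEK293T cells, measured with ONE-Glo after a 16 hr treatment at 37 °C.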
# NPC1 promoter act: activates the NPC1 promoter. Huh7 NPC1 promoter luciferase reporter, 24 h. Potency, µM (series often up to 9.22 µM), for the others: at the highest dose activation, actives largely listed as activators. actives 2.4% (n = 320,000); further: % of control where 0% means no effect; nearly all actives have a fitted effect of over 60% in size
#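 In 1536-well qHTS, Huh7 cells harboring an NPC1 promoter–luciferase construct received compound for 24 h; activation was quantified by luminescence following luciferase reagent addition.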
# Starred values were filed as active, the others as inactive; ? = inconclusive; nt = no result shown; [ ] = dose if it differs, or a comment. The call rests on the fitted dose curve; in most records, active means well fitted curve in the direction sought with a large enough effect; inconclusive means small, poorly fitted or top-dose-only effect, or another doubt; inactive means no such curve, though single readings can be large; an effect the other way counts as inactive or inconclusive. Potency means the concentration at half of the fitted maximal effect.
SMILES,SMN2 splice enh,FLuc counter,Rab9 promoter act,ELG1 genotox,NPC1 promoter act
Cc1cccc(C(=O)Nc2cccc(OCc3cc(=O)n4ccccc4n3)c2)c1,nt,4%,nt,nt,nt
COc1cc(/C=C2\SC(N)=NC2=O)cc(Br)c1O,nt,-10%,-3%,2%,0%
O=c1c(O)c(-c2ccccc2)oc2ccc3occc3c12,-23%,nt,nt,nt,nt
Cc1nn(-c2ccccc2)c2sc(C(=O)OC3CCOC3=O)cc12 (stereo not given),9%,15µM*,-1%,2%,3%
CC(=O)c1ccc(Nc2ccc(-c3ccccc3F)nn2)cc1,7.1µM*,4.8µM*,0.5µM*,?,0.71µM*
COc1ccc(/C=C(/NC(=O)c2ccc(OC)c(OC)c2)C(=O)NCCCn2ccnc2)cc1,nt,-1%,0%,1%,-1%
CCn1c(SCC(=O)c2ccc3c(c2)OCCO3)nnc1-c1ccco1,21%,8.5µM*,0%,-1%,2%
Cc1c2cnn(-c3ccccc3)c(=O)c2c(C)n1C(C)C(=O)NCc1cccc(Br)c1 (stereo not given),-31%,-7%,nt,nt,nt
CC(C)c1ccc(NC(=O)c2cc(Br)ccc2Br)cc1,4%,?,14%,3%,14%
CSc1nc(Nc2ccc(C)cc2C)cc(-c2ccccc2)n1,nt,0%,nt,nt,nt
COc1ccc2c(c1)C(=NN)c1cc(OC)ccc1-2,-10%,11µM*,?,4%,29%
COc1ccc(C(=O)Nc2nnc(SCC(=O)Nc3ccc(NC(C)=O)cc3)s2)c(OC)c1,nt,0.085µM*,0.63µM*,?,0.35µM*
CC(=O)NCCOc1ccc2oc3ccccc3c2c1,5%,17µM*,nt,nt,nt
O=C(COC(=O)C1CCC1)NCc1ccc(Cl)cc1Cl,nt,17µM*,2%,12%,0%
COc1cccc(/C=C2/SC(=O)N(C)C2=O)c1OCc1ccc(C(=O)O)cc1,nt,-3%,-1%,11%,-1%
C=CCOc1cccc(C(=O)/C=C2/C(=O)Nc3ccccc32)c1,nt,7.6µM*,-4%,18%,-6%
COC(=O)c1sc(NC(=O)COc2ccccc2OC)nc1C,-12%,?,14%,2%,13%
CCn1c(C(=O)NCc2ccccc2Br)cc2oc3ccccc3c21,4.5µM*,-10%,nt,nt,nt
Brc1ccccc1OCCCn1cnc2ccccc21,?,2.4µM*,4µM*,5.8µM*,3.2µM*
Oc1cc2ccccc2cc1-c1n[nH]c(=S)o1,6%,?,14%,8%,2%
COCCCn1c(SCC(=O)OC2CCCCC2)nnc1-c1ccco1,-2%,12µM*,3%,-2%,1%
CSc1ccc(CNCCCN(C)C)cc1,-3%,1%,-2%,0%,3%
C=CCn1c(=O)c2ccccc2n2c(SCc3nc4ccccc4s3)nnc12,-26%,12µM*,?,?,5%
CC(=O)Nc1cccc(C(=O)/C=C/c2ccc(N(C)C)cc2)c1,5%,2.7µM*,25%,?,2%
COc1ccc(Cl)cc1N(C)C(=O)Cn1cnc2sc(C)c(S(=O)(=O)N3CCN(c4ncccn4)CC3)c2c1=O,3%,-16%,nt,nt,nt
SMILES,SMN2 splice enh,FLuc counter,Rab9 promoter act,ELG1 genotox,NPC1 promoter act
C=CCNC(=S)NNC(=O)COc1ccc2cc(Br)ccc2c1,11µM*,-2%,3.2µM*,?,?
O=C(Cc1ccccc1)N/N=C/c1ccc(OCC(=O)Nc2ccccc2)cc1,-5%,0%,9%,-2%,-1%
O=C(COC(=O)c1ccco1)Nc1nc2ccc([N+](=O)[O-])cc2s1,nt,19µM*,1%,-4%,-2%
COC(=O)c1ccccc1NCC(=O)c1ccc(OC)cc1,nt,?,29%,7%,?
COc1cc(S(=O)(=O)N2CCN=C2c2ccccc2)ccc1F,11µM*,1%,-15%,2%,-21%
COCCCn1c(SCC(=O)OC2CCCCC2)nnc1-c1cccs1,-5%,19µM*,7%,-1%,0%
O=C(c1cc(-c2ccccc2)nc2ccccc12)N1CCN(c2ccccn2)CC1,-5%,12µM*,-7%[1.84 µM],-13%,0%
COc1ccc(S(=O)(=O)c2cc3cc(C(C)(C)C)cc(O)c3oc2=O)cc1,-47%,-18%,nt,nt,nt
CCOCCCNC(=O)c1ccc2c(c1)OCO2,14µM*,?,?,10%,18%
N#Cc1cnn2cc(-c3ncc(C(F)(F)F)cc3Cl)cnc12,18%,0%,22%,1%,14%
O=C(Nc1ccc(C(=O)N2CCN(c3ccc(Cl)cc3)CC2)cc1)c1nsc2ccccc12,nt,1.1µM*,nt,nt,nt
C/C(=N\NC(=O)c1cc(C)oc1C)c1ccc2c(c1)OCO2,12%,?,?,11%,18%
Cc1c(C(=O)OCC(=O)NCc2ccco2)cccc1[N+](=O)[O-],nt,0%,0%,2%,-2%
CCOC(=O)C1(Cc2cccc(OC)c2)CCCN(C(=O)c2ccc(OC)o2)C1 (stereo not given),nt,12µM*,2.5µM*,?,?
Cc1cc(C)c2nc(N3CCN(C(=O)c4ccco4)CC3)sc2c1,nt,17µM*,?,5%,27%
Cc1cn([C@@H]2C[C@H](N=[N+]=N)[C@H](CO)O2)c(=O)[nH]c1=O,4%[20.6 µM],nt,nt,nt,nt
COc1ccc(NC(=O)CN2C(=O)CSc3ccc(S(=O)(=O)N(C)C)cc32)cc1Cl,nt,-12%,nt,nt,nt
Cc1ccc(-c2nc(N/N=C/c3ccncc3)c3ccccc3n2)cc1,-24%,0.076µM*,2µM*,?,?
Cc1c(CC(=O)NCC(=O)O)c(=O)oc2cc3occ(-c4ccccc4)c3cc12,nt,24µM*,-3%,2%,-4%
CC(=O)OC1CC(OC(C)=O)[C@]2(C)C(CC(=O)[C@]3(C)C2CC[C@@]2(C)C(C(=O)O)OC(=O)C4OC423)C1(C)C (stereo not given in full),-2%,nt,nt,nt,nt
Cc1cccc(-n2ncc3c(NCCOCCO)ncnc32)c1,nt,19µM*,nt,nt,nt
COc1ccccc1N1CCN(C(=O)c2cc(-c3ccc(C)c(F)c3)on2)CC1,nt,-16%,nt,nt,nt
O=C(Nc1ccccc1)N1CC=C(c2ccc(F)cc2)CC1,11µM*,24µM*,1µM*,?,4.5µM*
COCc1cc(/C=N\NC(=O)Cc2ccc(OC)cc2)ccc1OC,-2%,-7%,3%,15%,4%
O=C(NCc1ccco1)c1cc(-c2ccccc2)nc2ccccc12,?,?,-2%,-5%,-2%
N#Cc1ccccc1NC(=O)c1ccc2c(Cl)c3c(nc2c1)CCCC3,10µM*,3.8µM*,3.5µM*,12%,?
CCOC(=O)COc1ccc2c(=O)c(-c3ccccc3)coc2c1,nt,17µM*,-5%,2%,-1%
